In the supplement of paper PMC11732987, “Enantioselective OTUD7B fragment discovery through chemoproteomics screening and high-throughput optimisation” (Communications Chemistry, 2025):

Key:
Assay in all cases: log2 ratio of Biotin-Ahx-Ub-VS probe labelling (fragment/DMSO); higher = less target engagement (more negative = stronger competition), active = hit call of the paper (q ≤ 0.05, log2 ratio ≤ -1)
Conditions in all cases: compound concentration: 200 uM; treatment time: 3 h
USP34 = USP34 (UniProt Q70CQ2)
Sequence of USP34 (Q70CQ2 whole entry, the tested form may be a part): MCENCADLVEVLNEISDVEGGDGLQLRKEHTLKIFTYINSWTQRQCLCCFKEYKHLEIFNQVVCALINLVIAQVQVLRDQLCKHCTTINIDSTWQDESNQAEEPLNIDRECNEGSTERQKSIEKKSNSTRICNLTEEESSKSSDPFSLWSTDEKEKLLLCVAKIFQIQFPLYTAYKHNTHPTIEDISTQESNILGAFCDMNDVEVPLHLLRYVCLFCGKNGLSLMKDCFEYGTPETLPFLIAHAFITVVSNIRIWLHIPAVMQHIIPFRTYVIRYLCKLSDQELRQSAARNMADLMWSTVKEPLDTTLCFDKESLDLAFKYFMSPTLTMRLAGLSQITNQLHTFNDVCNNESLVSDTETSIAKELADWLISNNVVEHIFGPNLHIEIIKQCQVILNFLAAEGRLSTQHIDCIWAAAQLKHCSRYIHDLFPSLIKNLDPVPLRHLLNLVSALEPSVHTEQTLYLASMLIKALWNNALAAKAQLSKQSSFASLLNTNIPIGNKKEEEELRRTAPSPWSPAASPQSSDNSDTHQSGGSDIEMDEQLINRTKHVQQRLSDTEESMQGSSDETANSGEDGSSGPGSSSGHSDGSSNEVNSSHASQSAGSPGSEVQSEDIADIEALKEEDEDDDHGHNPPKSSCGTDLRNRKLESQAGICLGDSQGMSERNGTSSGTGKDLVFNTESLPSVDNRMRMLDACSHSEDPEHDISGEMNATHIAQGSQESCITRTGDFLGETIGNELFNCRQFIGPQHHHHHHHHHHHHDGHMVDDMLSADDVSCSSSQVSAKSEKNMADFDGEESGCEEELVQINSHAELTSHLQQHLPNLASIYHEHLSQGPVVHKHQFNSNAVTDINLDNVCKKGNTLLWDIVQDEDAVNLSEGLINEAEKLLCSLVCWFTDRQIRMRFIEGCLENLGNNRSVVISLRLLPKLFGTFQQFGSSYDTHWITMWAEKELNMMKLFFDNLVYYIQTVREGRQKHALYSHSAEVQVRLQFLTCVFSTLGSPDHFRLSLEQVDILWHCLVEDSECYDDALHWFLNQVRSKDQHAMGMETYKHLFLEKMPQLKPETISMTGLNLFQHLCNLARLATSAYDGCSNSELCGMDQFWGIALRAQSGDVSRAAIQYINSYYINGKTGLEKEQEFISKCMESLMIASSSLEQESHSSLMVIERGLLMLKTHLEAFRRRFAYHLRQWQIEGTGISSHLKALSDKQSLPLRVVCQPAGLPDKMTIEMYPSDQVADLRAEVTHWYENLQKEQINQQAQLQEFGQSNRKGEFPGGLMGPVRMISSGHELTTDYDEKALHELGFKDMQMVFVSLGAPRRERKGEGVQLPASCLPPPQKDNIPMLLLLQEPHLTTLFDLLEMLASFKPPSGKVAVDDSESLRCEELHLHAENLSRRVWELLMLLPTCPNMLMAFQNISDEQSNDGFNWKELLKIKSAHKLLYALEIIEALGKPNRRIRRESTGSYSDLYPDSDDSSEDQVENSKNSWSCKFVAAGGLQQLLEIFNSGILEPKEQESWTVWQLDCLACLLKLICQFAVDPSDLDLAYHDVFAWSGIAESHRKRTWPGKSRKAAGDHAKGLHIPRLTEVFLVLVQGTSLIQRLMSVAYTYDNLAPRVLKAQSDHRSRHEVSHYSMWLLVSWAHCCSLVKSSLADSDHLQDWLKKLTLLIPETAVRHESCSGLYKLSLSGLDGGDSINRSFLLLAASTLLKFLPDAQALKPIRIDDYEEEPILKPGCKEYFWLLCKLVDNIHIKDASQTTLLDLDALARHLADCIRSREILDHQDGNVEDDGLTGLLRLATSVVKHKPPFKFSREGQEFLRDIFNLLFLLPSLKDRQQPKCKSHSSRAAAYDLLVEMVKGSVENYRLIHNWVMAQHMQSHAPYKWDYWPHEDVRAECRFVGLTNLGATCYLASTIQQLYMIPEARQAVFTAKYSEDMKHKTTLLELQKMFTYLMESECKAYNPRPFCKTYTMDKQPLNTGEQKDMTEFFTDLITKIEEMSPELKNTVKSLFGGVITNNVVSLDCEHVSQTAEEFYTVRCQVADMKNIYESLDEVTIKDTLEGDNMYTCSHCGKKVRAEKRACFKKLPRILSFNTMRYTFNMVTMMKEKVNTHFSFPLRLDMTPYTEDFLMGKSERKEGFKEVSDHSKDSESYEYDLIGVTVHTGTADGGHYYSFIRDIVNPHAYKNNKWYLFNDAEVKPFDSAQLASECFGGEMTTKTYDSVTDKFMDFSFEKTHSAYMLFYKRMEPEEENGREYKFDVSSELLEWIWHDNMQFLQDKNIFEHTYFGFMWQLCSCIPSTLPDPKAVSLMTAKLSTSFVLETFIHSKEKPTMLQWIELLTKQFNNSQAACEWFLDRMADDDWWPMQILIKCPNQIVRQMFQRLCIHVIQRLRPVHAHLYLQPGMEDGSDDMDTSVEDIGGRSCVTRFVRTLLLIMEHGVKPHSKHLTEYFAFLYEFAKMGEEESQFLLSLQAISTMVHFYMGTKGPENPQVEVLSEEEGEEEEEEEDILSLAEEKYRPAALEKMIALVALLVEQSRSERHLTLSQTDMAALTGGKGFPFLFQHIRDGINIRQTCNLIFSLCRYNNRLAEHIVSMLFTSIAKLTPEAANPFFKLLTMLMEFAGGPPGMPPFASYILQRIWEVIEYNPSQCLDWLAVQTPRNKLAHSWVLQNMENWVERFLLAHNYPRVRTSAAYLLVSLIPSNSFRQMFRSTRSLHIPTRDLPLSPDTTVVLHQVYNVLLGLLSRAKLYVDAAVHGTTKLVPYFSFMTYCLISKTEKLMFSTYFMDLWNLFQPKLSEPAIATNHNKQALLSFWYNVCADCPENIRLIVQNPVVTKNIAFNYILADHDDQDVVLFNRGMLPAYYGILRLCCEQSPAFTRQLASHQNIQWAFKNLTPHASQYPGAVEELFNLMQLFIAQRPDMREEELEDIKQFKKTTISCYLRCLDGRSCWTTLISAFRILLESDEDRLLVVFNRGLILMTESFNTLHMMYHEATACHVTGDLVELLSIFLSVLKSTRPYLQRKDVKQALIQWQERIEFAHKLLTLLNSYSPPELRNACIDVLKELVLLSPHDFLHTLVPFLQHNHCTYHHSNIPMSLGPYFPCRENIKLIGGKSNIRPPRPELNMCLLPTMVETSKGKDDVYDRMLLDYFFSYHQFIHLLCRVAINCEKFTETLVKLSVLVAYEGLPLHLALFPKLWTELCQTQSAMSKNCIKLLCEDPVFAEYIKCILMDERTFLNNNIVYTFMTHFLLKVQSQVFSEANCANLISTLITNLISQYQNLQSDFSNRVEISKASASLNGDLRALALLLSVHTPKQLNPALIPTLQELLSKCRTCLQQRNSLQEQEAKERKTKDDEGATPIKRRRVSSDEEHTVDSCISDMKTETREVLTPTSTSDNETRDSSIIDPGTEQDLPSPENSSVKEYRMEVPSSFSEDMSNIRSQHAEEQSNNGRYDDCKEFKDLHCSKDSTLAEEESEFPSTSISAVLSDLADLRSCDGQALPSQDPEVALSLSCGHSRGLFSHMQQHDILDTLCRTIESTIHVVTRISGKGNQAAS
How it was run: (§1)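 Triplicate samples of HEK293T lysate, 495 µg each, received fragment at 200 µM or vehicle for 3 h, followed by Biotin-Ahx-Ub-VS (0.5 µM final) for 1 h. After NeutrAvidin enrichment of labelled DUBs and LysC/trypsin digestion, peptides were run by diaPASEF LC-MS/MS. The values are average log2 fragment/vehicle ratios from global-median-normalised Spectronaut label-free quantities, tested by unpaired t-test on proteins having ≥2 unique peptides.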

USP36 = biological target: T1, USP36 (UniProt Q9P275)
T1 sequence (whole entry): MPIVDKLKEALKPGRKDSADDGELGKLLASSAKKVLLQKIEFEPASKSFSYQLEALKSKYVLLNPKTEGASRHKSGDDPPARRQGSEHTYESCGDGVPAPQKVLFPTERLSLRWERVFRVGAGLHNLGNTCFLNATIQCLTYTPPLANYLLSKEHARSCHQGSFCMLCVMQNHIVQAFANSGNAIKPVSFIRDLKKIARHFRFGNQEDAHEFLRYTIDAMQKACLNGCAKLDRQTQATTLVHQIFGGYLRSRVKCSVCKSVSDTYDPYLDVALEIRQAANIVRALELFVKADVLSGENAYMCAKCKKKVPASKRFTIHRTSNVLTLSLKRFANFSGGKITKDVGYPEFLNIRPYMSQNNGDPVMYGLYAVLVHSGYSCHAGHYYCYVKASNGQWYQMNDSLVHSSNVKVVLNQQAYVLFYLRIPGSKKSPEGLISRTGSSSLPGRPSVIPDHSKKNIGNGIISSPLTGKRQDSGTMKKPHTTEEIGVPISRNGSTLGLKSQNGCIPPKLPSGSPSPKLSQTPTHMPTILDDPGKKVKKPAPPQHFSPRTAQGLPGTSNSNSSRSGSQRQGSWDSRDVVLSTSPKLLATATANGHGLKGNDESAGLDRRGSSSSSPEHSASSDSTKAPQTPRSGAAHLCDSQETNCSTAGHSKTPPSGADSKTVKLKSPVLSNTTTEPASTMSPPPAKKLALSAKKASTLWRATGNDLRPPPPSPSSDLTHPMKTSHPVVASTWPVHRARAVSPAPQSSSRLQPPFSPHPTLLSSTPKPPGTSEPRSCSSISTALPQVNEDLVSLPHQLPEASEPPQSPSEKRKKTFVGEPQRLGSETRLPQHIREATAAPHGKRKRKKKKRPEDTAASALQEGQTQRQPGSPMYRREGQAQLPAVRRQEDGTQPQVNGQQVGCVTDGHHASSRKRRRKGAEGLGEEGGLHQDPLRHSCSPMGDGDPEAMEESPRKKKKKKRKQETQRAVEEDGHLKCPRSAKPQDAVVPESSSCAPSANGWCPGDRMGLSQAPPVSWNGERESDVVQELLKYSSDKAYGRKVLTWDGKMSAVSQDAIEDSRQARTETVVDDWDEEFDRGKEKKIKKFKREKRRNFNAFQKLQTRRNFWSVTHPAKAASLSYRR
How it was run: as §1

USP38 = biological target: T2, USP38 (UniProt Q8NB14)
T2 sequence (whole entry): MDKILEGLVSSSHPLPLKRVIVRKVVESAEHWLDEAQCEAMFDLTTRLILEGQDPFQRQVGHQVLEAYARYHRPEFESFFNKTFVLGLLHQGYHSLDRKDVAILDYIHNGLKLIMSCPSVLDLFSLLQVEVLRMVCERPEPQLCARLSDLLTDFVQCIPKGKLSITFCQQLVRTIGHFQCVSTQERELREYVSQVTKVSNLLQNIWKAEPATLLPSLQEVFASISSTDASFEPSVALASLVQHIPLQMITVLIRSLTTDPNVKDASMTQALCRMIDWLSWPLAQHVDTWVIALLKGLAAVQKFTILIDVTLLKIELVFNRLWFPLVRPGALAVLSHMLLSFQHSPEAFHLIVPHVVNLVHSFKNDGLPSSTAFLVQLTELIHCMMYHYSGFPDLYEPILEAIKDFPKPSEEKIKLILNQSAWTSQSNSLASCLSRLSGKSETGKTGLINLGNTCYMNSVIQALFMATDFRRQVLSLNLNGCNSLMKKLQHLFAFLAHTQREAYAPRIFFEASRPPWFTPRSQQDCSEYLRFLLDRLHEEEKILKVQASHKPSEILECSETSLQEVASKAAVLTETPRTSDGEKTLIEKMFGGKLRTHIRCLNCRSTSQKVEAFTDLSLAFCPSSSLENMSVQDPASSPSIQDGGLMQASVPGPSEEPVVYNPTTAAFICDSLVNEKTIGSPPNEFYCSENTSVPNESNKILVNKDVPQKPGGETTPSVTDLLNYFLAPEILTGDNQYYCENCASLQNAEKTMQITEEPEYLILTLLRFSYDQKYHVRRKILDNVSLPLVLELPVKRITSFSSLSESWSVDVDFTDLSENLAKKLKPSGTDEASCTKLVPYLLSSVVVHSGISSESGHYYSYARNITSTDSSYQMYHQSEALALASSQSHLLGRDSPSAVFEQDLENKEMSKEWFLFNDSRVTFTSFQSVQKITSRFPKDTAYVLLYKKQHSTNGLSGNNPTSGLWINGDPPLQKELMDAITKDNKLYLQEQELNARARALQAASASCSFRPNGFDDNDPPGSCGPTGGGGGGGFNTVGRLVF
How it was run: as §1

USP39 = biological target: T3, USP39 (UniProt Q53GS9)
T3 sequence (whole entry): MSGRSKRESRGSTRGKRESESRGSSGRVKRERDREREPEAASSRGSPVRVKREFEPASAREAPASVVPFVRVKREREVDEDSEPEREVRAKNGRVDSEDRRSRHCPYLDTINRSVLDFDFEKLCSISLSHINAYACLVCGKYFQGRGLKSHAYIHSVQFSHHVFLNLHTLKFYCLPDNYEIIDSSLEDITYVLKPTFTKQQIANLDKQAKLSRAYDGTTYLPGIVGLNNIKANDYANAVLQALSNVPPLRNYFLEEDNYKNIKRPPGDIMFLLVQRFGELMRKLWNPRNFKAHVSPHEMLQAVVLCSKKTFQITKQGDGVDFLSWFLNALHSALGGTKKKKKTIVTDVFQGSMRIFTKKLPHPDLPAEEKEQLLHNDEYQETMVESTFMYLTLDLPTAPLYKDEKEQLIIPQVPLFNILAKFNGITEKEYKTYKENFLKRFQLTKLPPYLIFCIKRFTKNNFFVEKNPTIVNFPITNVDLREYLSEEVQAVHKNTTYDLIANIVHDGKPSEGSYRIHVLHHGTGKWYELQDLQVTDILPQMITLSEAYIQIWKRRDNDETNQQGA
How it was run: as §1

USP4 = biological target: T4, USP4 (UniProt Q13107)
T4 sequence (whole entry): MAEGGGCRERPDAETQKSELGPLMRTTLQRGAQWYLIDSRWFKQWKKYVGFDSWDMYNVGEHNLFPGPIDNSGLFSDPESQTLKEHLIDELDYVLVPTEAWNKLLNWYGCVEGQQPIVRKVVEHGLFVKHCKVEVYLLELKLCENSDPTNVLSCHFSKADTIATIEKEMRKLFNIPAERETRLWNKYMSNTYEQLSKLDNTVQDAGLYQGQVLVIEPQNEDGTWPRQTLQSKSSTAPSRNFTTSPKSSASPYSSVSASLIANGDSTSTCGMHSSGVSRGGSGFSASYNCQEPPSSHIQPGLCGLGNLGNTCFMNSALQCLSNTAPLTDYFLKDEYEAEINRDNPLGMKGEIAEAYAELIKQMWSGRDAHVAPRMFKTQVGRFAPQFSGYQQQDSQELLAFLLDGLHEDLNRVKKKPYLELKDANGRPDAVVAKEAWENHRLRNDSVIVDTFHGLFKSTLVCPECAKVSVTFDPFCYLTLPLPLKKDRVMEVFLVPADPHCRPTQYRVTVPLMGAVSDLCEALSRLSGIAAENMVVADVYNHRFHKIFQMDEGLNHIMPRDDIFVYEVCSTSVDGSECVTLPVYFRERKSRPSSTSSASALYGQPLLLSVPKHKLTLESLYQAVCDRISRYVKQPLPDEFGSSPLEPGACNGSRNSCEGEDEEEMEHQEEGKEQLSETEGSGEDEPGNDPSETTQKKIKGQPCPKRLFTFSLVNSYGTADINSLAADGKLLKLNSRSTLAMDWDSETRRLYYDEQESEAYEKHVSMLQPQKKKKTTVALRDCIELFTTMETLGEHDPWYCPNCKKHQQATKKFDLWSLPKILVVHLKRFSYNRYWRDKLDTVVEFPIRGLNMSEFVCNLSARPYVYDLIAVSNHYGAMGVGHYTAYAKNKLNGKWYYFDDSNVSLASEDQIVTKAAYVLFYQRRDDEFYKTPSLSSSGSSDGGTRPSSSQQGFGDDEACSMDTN
How it was run: as §1

Measured: log2 ratio of Biotin-Ahx-Ub-VS probe labelling

O=C(CCl)NC1CCN(C(=O)C2CCCCC2)CC1
inactive: USP34 0.0203 | USP36 -0.0678 | USP38 0.166 | USP39 0.187 | USP4 -0.0463
